# Sampled rows, rich in hits. Any-hit rate of the full collection: about 3.5%.
# GPR151 activ – activators of human GPR151; Q8TDV0; PathHunter beta-arrestin GPR151 cells, luminescence; activation, % at 11.2 µM; hit rate 1% among 650,000; AID 1508602; in the data active = activation above about 4.9%
# TEAD-YAP block – TEAD-YAP interaction inhibition; hit rate 1.4% among 640,000; HEK-TIYL cells, TEAD-Gal4/YAP UAS-luciferase luminescence; inhibition, % at 9.12 µM; AID 1259422; in the data active = inhibition above about 32%
# FBW7 act – human FBW7 E3 ligase activation, primary screen; AlphaScreen FBW7–phospho-cyclin E peptide binding, activator screen; Q969H0; AID 1259310; normalized activity (activation), % at 26.1 µM; hit rate 0.13% among 650,000; in the data active = normalized activity above about 1.9%;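 also: purified mutant Fbw7 with reduced substrate affinity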
# MITF primary – inhibitors of human MITF; inhibition, % at 2.6 µM; hit rate 0.91% among 650,000; AID 1259374; AlphaScreen MITF homodimerization, bead proximity signal; in the data active = inhibition above about 50%
# Target sequence (O75030 whole entry, looked up): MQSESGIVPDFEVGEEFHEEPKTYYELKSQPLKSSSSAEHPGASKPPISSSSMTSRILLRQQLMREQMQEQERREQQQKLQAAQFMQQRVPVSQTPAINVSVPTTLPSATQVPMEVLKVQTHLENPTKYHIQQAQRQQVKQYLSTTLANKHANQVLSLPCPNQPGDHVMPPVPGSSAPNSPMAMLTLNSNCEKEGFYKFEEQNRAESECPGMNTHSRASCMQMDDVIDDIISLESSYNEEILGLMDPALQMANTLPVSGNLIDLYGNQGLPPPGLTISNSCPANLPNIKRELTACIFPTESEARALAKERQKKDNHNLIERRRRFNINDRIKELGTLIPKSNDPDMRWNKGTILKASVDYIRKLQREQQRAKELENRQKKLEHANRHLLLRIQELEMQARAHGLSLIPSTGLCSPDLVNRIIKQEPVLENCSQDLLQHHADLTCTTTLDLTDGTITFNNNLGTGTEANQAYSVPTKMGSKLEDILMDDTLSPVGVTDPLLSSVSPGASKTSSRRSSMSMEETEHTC
# A number is an active result; n = inactive.
SMILES,GPR151 activ,TEAD-YAP block,FBW7 act,MITF primary
COc1ccc(O)c(/C=N/n2c(C)csc2=NC(C)C)c1,n,41,n,n
COc1ccc(-c2c(C)nn3c(NCc4cccnc4)cc(C)nc23)cc1,n,n,n,n
CN(C)C(CNCC(=O)Nc1ccc2c(c1)CCC2)c1ccccc1 (centres undefined),n,n,n,n
CC(C)CC(=O)Nc1ccnn1C1CCN(CC2=CC[C@H]3C[C@@H]2C3(C)C)CC1,n,n,n,n
C/C(=N\NC(=O)CNC(=O)C1COc2ccccc2O1)c1ccccc1 (centres undefined),n,n,n,n
COc1cccc(C=O)c1OC(=O)c1cccc(Cl)c1,n,n,12,n
CCOC(=O)C1=C(C)NC(=O)NC1c1ccc(SC)cc1 (centres undefined),n,n,n,n
CS(=O)(=O)C1=NN2C(=N)/C(=C\c3ccc(Br)cc3)C(=O)N=C2S1,n,n,n,n
O=c1c2c3c(sc2nc2c4ccccc4cnn12)CCCC3,n,53,n,n
Cc1cc(NC(=O)CSc2nc3ccccc3c(=O)n2NC(=O)c2ccccc2)n[nH]1,n,47,n,n
COc1ccc(/C=N/n2c(C)nnc2-n2nc(C)cc2C)c(OC)c1,n,n,n,n
Cc1cccc2nc(-c3ccc(Cl)cc3)c(-c3ccc(Cl)cc3)nc12,n,n,n,n
Cc1cc2c(cc3c(=O)n(CC(=O)N4CCCC(C)C4)nc(C)n32)s1 (centres undefined),n,n,n,n
Cc1ccn2cc(-c3ccc4ccccc4c3)nc2c1,n,63.1,n,n
CCc1ccc(N2C(=O)NC(=O)/C(=C\c3ccc(I)o3)C2=O)cc1,n,n,n,n
Cc1cc2nc(-c3ccc[nH]c3=O)[nH]c2cc1C,n,86,n,n
CCOC(=O)c1c(N)sc(C(=O)Nc2ccccc2C(F)(F)F)c1C,n,n,n,n
O=C1NC(=S)NC(=O)C1=Cc1cn(-c2ccccc2)nc1-c1cccs1,n,n,n,75
CCOC(=O)C(=O)NC(NC(=O)C(=O)OCC)c1ccc(Br)cc1,n,n,n,n
CCOc1ccc(-c2cc(C(=O)N/N=C(\C)c3cccc(OC)c3)[nH]n2)cc1,n,52,n,n
COc1ccc(OC)c(NC2=CC(=O)CC(c3ccccc3)C2)c1 (centres undefined),n,55.0,n,n
COc1cccc(NC(=O)CSC2=C(C#N)C(c3cccs3)CC(=O)N2)c1 (centres undefined),n,40,n,n
Cc1cc2nc(N3CCC(NCc4cc(C(C)C)no4)CC3)nc(C)c2cc1C,n,n,n,n
Cc1cccc(-c2nnn(CC(=O)OCC(=O)c3ccccc3)n2)c1,n,n,n,n
Cc1ccc2nc(-c3ccc(O)c(O)c3)cn2c1,n,54,n,n
SMILES,GPR151 activ,TEAD-YAP block,FBW7 act,MITF primary
Cn1cc(-c2ccc3cnc(Nc4ccc(-n5ccnc5)cc4)nc3c2)cn1,n,72,n,n
S=c1nc(N2CCCCC2)[nH]c(N2CCCCC2)n1,n,n,n,n
Cc1ccc(-c2ncn(-c3ccc(Nc4ncc5ccc(-c6cnn(C)c6)cc5n4)cc3)n2)cn1,n,n,n,n
COc1ccc(C(=O)Oc2ccc(C=C3C(=O)NC(=S)NC3=O)cc2)cc1,n,n,n,n
CC(C(=O)Nc1ccc(Cl)cn1)N1Cc2ccccc2C1=O (centres undefined),n,85,n,n
Cc1cnc(Nc2ccc(N3CCOCC3)cc2)nc1NCc1ccccc1,n,37,n,n
Cc1cnc(Nc2nc3ccccc3n2C)nc1NCc1ccccc1,n,42,n,n
O=C(Nc1cnn(C23CC4CC(CC(C4)C2)C3)c1)c1cnn2cccnc12,n,58,n,n
O=C(COc1ccc2c(c1)OCO2)N/N=C/c1ccc(Cl)c(Cl)c1,n,n,n,n
COc1ccccc1NC(=O)c1ccc(SCC(=O)NCc2ccccc2)c([N+](=O)[O-])c1,n,n,n,n
Cc1ccccc1-n1nc2c(c1NC(=O)c1cc([N+](=O)[O-])ccc1Cl)CS(=O)(=O)C2,n,67,n,n
COc1ccc(-n2nc(C(=O)NCC(=O)NCCN(C)CCc3ccccn3)c3ccccc3c2=O)cc1Cl,n,33.5,n,n
COc1cccc(-n2c(SCC(=O)N3CCC(C)CC3)nc3n[nH]c(C)c3c2=N)c1,n,n,n,n
CCCCOc1ccc(N2C(N)=NC(N)=NC2(C)C)cc1,n,37,n,n
O=C1ON=C(c2ccccc2)/C1=C\c1ccccc1O,n,n,n,68
Cc1ccc(S(=O)(=O)N2CCn3cccc3C2c2ccc(F)cc2)cc1 (centres undefined),n,n,n,n
CCn1c(SCc2cccnc2)nnc1-c1cc2ccccc2cc1O,n,44,n,n
COc1cc(OC)cc(-c2cc3nc(C)c(CCC(=O)NCc4ccccc4)c(C)n3n2)c1,n,39,n,n
Cc1ccc2cc3c(N)c(C(=O)Nc4nc(C)c(C)s4)sc3nc2c1,n,n,n,n
O=C(c1ccc2c(=O)n(-c3ccccc3)c(=S)[nH]c2c1)N1CCCCC1,n,42.9,n,n
COc1cc(Cl)ccc1S(=O)(=O)N1CCN(c2ccccc2Cl)CC1,n,n,n,n
Nc1cccc2c1C(=O)N(c1ccccc1O)C2=O,n,n,n,n
COC(=O)C1=C(C)Nc2ncnn2C1c1ccc(OC)c(Br)c1 (centres undefined),n,32,n,n
Nc1cc(C(=O)O)ccc1NCC(=O)O,n,n,n,n
O=C(Nc1ccc(Cl)c(Cl)c1)c1ccc(F)c(S(=O)(=O)NC2CCCC2)c1,n,n,n,n
SMILES,GPR151 activ,TEAD-YAP block,FBW7 act,MITF primary
C/C(=N\NC(=O)c1ccccn1)c1cccs1,n,65,n,n
O=C(O)CCCN1C(=O)/C(=C\c2ccccc2)SC1=S,n,n,n,n
CC(C)N(CCNc1nc(Nc2ccc3ncccc3c2)nc2c1ncn2-c1ccsc1)C(C)C,n,44.4,n,n
COC(=O)CN1C(=S)N(C)C(=O)/C1=C/c1cc(OC)c(O)c(OC)c1,n,46,n,n
COC(=O)c1ccc(/C=C(\C(=O)C(=O)O)c2ccc3ccccc3n2)cc1,n,60,n,n
COc1ccc(OCc2cccc(C(=O)O)c2)cc1,n,93,n,n
Cc1cnc(Nc2ccncc2)nc1Nc1ccccc1,n,49,n,n
Cc1cccc(-n2c(SCC(N)=O)nnc2-c2cccnc2)c1C,n,n,n,n
Cc1nc2ccc(C(=O)NC3CCCCCC3)cc2nc1C,n,49.8,n,n
CC(C)(C)c1ccc(OCC(=O)Nc2ccncc2)c(Br)c1,n,34.1,n,n
O=C(NC1CCCCC1)N1CCC(c2nc3c(nnn3Cc3ccccc3)c(=O)[nH]2)CC1,n,44.3,n,n
CC1=C(C(=O)Nc2ccccc2C)C(c2ccco2)C(C#N)=C(SCC(=O)Nc2ccc(C)cc2)N1 (centres undefined),n,n,n,n
COc1ccc(-n2ncnc2-c2cccc(-n3ncc4cc(Nc5ccccc5F)ccc43)c2)cc1,n,38,n,n
O=C(Cc1cccc2ccccc12)N/N=C\c1ccc(O)cc1,n,n,n,n

# Source: PubChem BioAssay (The Scripps Research Institute Molecular Screening Center)
